Experimental data from ChEMBL document CHEMBL4513216, “Probing the Open Global Health Chemical Diversity Library for Multistage-Active Starting Points for Next-Generation Antimalarials” (ACS Infect Dis, 2020).
Hit rate of the full screen: of about 69,000 compounds, about 8,600 (12%) showed an effect of 50% or more. The list comes from a sample in which strong results are over-represented; it also holds similar structures and randomly drawn compounds.

Each molecule was assayed on Plasmodium berghei (assay: Screen against P. berghei liver stage (PbLuc), transformed with Luciferase, at 10uM). Conditions: tested at 10 uM.
Type: functional, HepG2

Row | SMILES | INHIBITION
1 | O=C(c1cccc(F)c1)N1CCc2ncc(Cn3cccn3)n2CC1 | 3.58%
2 | O=C(c1cnccn1)N1CCCC2(CCN(Cc3ccsc3)C2)C1 (stereo not drawn) | -15.2%
3 | O=C(c1cc(F)ccc1F)C1CCN(C(=O)c2cnccn2)CC1 | 3.73%
4 | CS(=O)(=O)Nc1cccc(C(=O)Nc2ccc3c(c2)C(=O)NC3)c1 | -13.2%
5 | O=C(NC1CCC1)[C@H]1C[C@H]2CN(S(=O)(=O)c3ccccc3)C[C@@H]1O2 | 51.2%
6 | CN1CCC(N(Cc2ccncc2)C(=O)COCC2CCCCO2)CC1 (stereo not drawn) | 17.2%
7 | CC(C)N(C)Cc1nnn2c1CN(Cc1cccnc1)CCC2 | -50.9%
8 | Cc1c(C(C)NC2CCCC2)cnn1-c1ccc(F)cc1F (stereo not drawn) | 31.9%
9 | COc1c(Cl)cccc1NCc1csc(C)n1 | -1.37%
10 | CCc1ncncc1C(=O)N1CCCN(Cc2ccc(C)cc2)CC1 | 56.6%
11 | Cn1cnnc1C1CCCN1C(=O)Nc1cccc(OC(F)F)c1 (stereo not drawn) | 30.7%
12 | CCOc1ccc(Cl)c(C(=O)N2CCCSCC2)n1 | 18.2%
13 | O=C(COc1cccc2c1CCC2=O)NCc1ccccc1F | 1.58%
14 | Cc1nnc2n1CCN(Cc1csc(COc3ccccc3)n1)C2 | -0.113%
15 | Cc1nc(C)n(CC2CCCN2CCC(=O)NC2CCCC2)n1 (stereo not drawn) | -38.7%
16 | CC(C)(C)c1nc(CN2CCCC2Cn2cncn2)no1 (stereo not drawn) | -38%
17 | Clc1ccccc1Cc1noc(CN2CCCC(CN3CCCC3)C2)n1 (stereo not drawn) | 42.8%
18 | Nc1cc(-c2c[nH]nc2C2CCCCN2C(=O)C2CCCC2)ccn1 (stereo not drawn) | 59.9%
19 | CCn1cc(CN2CCCN(C(=O)c3cccn3C)CC2)cn1 | 13.6%
20 | NCc1cc(NCC(c2ccccn2)N2CCOCC2)ncn1 (stereo not drawn) | 60.1%
21 | Cc1noc(NC(=O)c2ccc(C)c(F)c2)n1 | 59%

Row | SMILES | INHIBITION
22 | CS(=O)(=O)N1CCC2(COCc3cnc(-c4ccccc4)nc32)C1 (stereo not drawn) | -69.9%
23 | CC(C)c1cc(C(=O)N2CCC3(CCc4ccccc4C(=O)N3)C2)no1 (stereo not drawn) | 2.415%
24 | c1ccc2c(c1)CN(c1ncnc3c1CCNC3)CCO2 | 25.9%
25 | COC[C@H]1CC[C@H]2[C@H](CCN2S(=O)(=O)c2ccccc2)O1 | 4.68%
26 | CCOc1ccccc1C(=O)N(C)C(C)c1ccc(S(C)(=O)=O)cc1 (stereo not drawn) | -162%
27 | O=C1C(NS(=O)(=O)c2ccc(F)cc2)CCN1Cc1ccccc1 (stereo not drawn) | 23.5%
28 | COc1cc2nc(C)n(CC(=O)NCC(C)C)c(=O)c2cc1OC | 21.5%
29 | CS(=O)(=O)c1cnc(C2CCCC2)nc1C1CCCNC1 (stereo not drawn) | 16.5%
30 | CC1(C)O[C@@](C)([C@H]2CC3(CCN(c4ncccn4)CC3)CO2)CC[C@@H]1O | 32.7%
31 | CC(C)NC(=O)c1cc(-c2ccc(S(C)(=O)=O)cc2)c2cnn(C)c2n1 | 94.6%
32 | CC(=O)NC1CCN(c2cc(C3CCNCC3)ccn2)CC1 | 20.2%
33 | CNc1cc2c(nn1)CCN(C(=O)c1coc(Br)c1)C2 | 3.73%
34 | CN(C)CC(=O)N1CCOCC(Cc2ccccn2)C1 (stereo not drawn) | -20.6%
35 | CN(C)S(=O)(=O)N1CCN(c2ccnc(N3CCCCC3)n2)CC1 | 43.1%
36 | CCC(C)CNC(=O)[C@@H]1CCCN1c1nccc(Nc2ccccc2)n1 (stereo partly drawn) | 13.5%
37 | Cc1cccc(CN2CCC3(CC2)NC(=O)CC3c2ccccc2)n1 (stereo not drawn) | 37.1%
38 | CCc1cnc(N2CC[C@H]3[C@@H]2CCC(=O)N3c2ccccc2)nc1 | 33.5%
39 | Cc1c(Br)c(C(F)(F)F)nn1C(C)C(=O)O (stereo not drawn) | 8.49%
40 | CN(Cc1ccc(-n2ccnc2)cc1)CC1CCCN1c1cccnn1 (stereo not drawn) | -12.1%
41 | COc1cccc(C(=O)NS(=O)(=O)c2cc(Cl)sc2Cl)c1OC(F)F | 45.7%
42 | Cc1cnc(N2C(=O)CSC2c2ccc(F)cc2)s1 (stereo not drawn) | 44.8%

Row | SMILES | INHIBITION
43 | COCC1CN(S(=O)(=O)c2ccc(C)cc2)Cc2c1cnn2C (stereo not drawn) | 34.9%
44 | Cc1ccc2oc(C(=O)N3CCCC(n4ccnc4C)C3)cc2n1 (stereo not drawn) | 20.33%
45 | O=C(C1CCCO1)N1CCC2(CC1)COCCN(Cc1cccnc1)C2 (stereo not drawn) | 12.2%
46 | Cc1[nH]c2ccccc2c1-c1ccnc(NCCN2CCCCC2)n1 | 61.9%
47 | CCN(Cc1cccc2c1OCO2)C(=O)NCCOC | 31.3%
48 | Cc1nc(C(=O)N2CCOC(c3nc(C(C)C)n[nH]3)C2)c[nH]1 (stereo not drawn) | -16%
49 | COc1cccc(C2CCN2C(=O)c2cc(C(C)C)on2)c1 (stereo not drawn) | 55.5%
50 | COc1ccnc(CNc2cc(C3CC3)ncn2)c1 | -47.2%
51 | Cc1cc(NCCO)nc(-c2ccccc2O)n1 | -16%
52 | Cc1cnn(CC2CCCN2C(=O)Cc2c(C)noc2C)c1 (stereo not drawn) | 29.4%
53 | CC(C)c1sc(Br)nc1C(=O)NCc1ccco1 | -7.81%
54 | COC(=O)C1CCCN1C(=O)c1cc(CC(C)C)no1 (stereo not drawn) | -4.51%
55 | O=C(NCc1cccs1)[C@H]1CC[C@@H]2[C@@H](CCN2c2ncccn2)O1 | -50.8%
56 | Cc1nc(CN(C)C)cc(N2CCCC(COc3ccc(F)cc3)C2)n1 (stereo not drawn) | 79.5%
57 | Cc1c(CN2CCCC(O)C2)[nH]c2ccc(F)cc12 (stereo not drawn) | 16.5%
58 | Cn1cc(CN2CCCCC2c2ccc(-c3cccc(F)c3)nc2)cn1 (stereo not drawn) | 62.9%
59 | Cc1cc(CNCc2c(C(C)C)nn(C)c2N2CCOCC2)no1 | 28.8%
60 | CN(CCc1noc(C2CC2)n1)C(=O)C1(N2CCCC2)CCCC1 | 10.7%
61 | Cc1nc(CN(C)C2CCN(CCc3cccs3)C2)no1 (stereo not drawn) | 39.2%
62 | Cc1nc(C)c(C(=O)N2CCc3nnc(C4CCCCN4C)n3CC2)o1 (stereo not drawn) | -4.68%
63 | CNC(=O)COC(=O)c1ccn(-c2ccc(Cl)c(Cl)c2)n1 | 35.7%
